# Assay results: PubChem BioAssay (NCI)
# The panel holds about 79,000 compounds, 15% with a hit somewhere; the sample as a whole holds those more often. Unmarked numbers belong to inactive results. The source made the active and inactive calls. No stated cut-off is given here; in the data, active means growth inhibition above about 70%; inactive means the rest.
# Legend:
# [1] = NCI Yeast Anticancer Drug Screen. Data for the rad50 strain (AID 155);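 further: 0% = growth of vehicle-only cultures of the same strain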; settings: S. cerevisiae rad50 strain growth inhibition, hits give high values
# How it was run: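 Relative growth inhibition (compound vs vehicle) was measured in yeast with a defined repair-gene alteration.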
# [2] = NCI Yeast Anticancer Drug Screen. Data for the mec2-1 strain (AID 157); settings: S. cerevisiae mec2-1 strain, hits give high values
# How it was run: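 Readout is yeast growth inhibition, normalised to vehicle-treated controls, in the mec2-1 strain exposed to compound.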
# [3] = NCI Yeast Anticancer Drug Screen. Data for the sgs1 mgt1 strain (AID 161);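 further: 0% = growth of cultures given vehicle only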; settings: S. cerevisiae sgs1 mgt1 strain, hits give high values
# How it was run: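 This yeast growth screen uses a strain with defined DNA-repair lesions; compound-treated growth is compared with vehicle-treated growth.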
# [4] = NCI Yeast Anticancer Drug Screen. Data for the cln2 rad14 strain (AID 165);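 further: 0% = growth equal to vehicle treated cultures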; settings: S. cerevisiae cln2 rad14 strain, hits give high values
# How it was run: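 Relative to vehicle controls, growth inhibition of compound-treated cln2 rad14 yeast was recorded.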
# [5] = NCI Yeast Anticancer Drug Screen. Data for the bub3 strain (AID 167); settings: S. cerevisiae bub3 mutant strain, hits give high values
# How it was run: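 Screening used yeast with an engineered genetic alteration affecting cell cycle control. Compound-exposed cultures were compared with vehicle cultures, and reduced growth was taken as inhibition.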
# [6] = NCI Yeast Anticancer Drug Screen. Data for the mlh1 rad18 strain (AID 175); settings: S. cerevisiae mlh1 rad18 strain growth inhibition, hits give high values
# How it was run: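 Test agents were incubated with a yeast strain of defined genotype (DNA damage repair defect). Inhibition of growth was derived by comparison with vehicle-exposed cultures.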
# [7] = at 5.0 µM (retest, dose inferred, filed as 0.5)
# [8] = at 50.0 µM (retest, dose inferred, filed as 5.0)
Structure (SMILES),"growth inhibition [1, 7]","growth inhibition [1, 8]",growth inhibition ([1]; at 50.0 µM),"growth inhibition [2, 7]","growth inhibition [2, 8]",growth inhibition ([2]; at 50.0 µM),"growth inhibition [3, 7]","growth inhibition [3, 8]",growth inhibition ([3]; at 50.0 µM),"growth inhibition [4, 7]","growth inhibition [4, 8]",growth inhibition ([4]; at 50.0 µM),"growth inhibition [5, 7]","growth inhibition [5, 8]",growth inhibition ([5]; at 50.0 µM),"growth inhibition [6, 7]","growth inhibition [6, 8]",growth inhibition ([6]; at 50.0 µM)
O=C(c1ccccc1)c1ccc2c(c1Cl)C(=O)c1ccccc1C2=O,-6%,-1%,43%,-3%,-7%,43.8%,0%,0%,63.8%,14%,-16%,4%,-8%,-11%,80.5% (active),1%,0%,65.2%
Oc1cc(Cl)cc2c1-c1ccc(Cl)cc1C2O (stereo not given),9%,97% (active),95.2% (active),6%,98% (active),91.2% (active),-4%,97% (active),96.3% (active),28%,97% (active),81.8% (active),31%,97% (active),93.8% (active),20%,98% (active),95.5% (active)
CCN(CC)CC(O)c1ccc(/C=C/c2ccc(Cl)cc2)cc1 (stereo not given),12%,95% (active),98.1% (active),6%,97% (active),98% (active),8%,98% (active),58.5%,12%,97% (active),98.7% (active),17%,96% (active),98.6% (active),15%,97% (active),98.4% (active)
CC(=O)/C(=C\c1ccc(Cl)cc1Cl)C(=O)CCN(C)C,4%,99% (active),97.5% (active),-3%,99% (active),99.3% (active),11%,99% (active),97.3% (active),4%,98% (active),76% (active),-1%,98% (active),98% (active),1%,98% (active),98.8% (active)
COc1ccc([N+](=O)[O-])cc1Nc1c2ccccc2nc2ccccc12,6%,69%,80.8% (active),17%,70% (active),64.2%,0%,58%,49%,-2%,-16%,37.5%,-1%,49%,46.5%,1%,6%,41%
O=C(N/C(=C\c1ccc(Oc2ccc(Cl)c(Cl)c2)cc1)c1nc2ccccc2[nH]1)c1ccccc1,29%,97% (active),97.8% (active),10%,97% (active),98.3% (active),10%,97% (active),98% (active),13%,65%,95.6% (active),15%,95% (active),97.2% (active),6%,89% (active),98.2% (active)
O=C1c2cccc(O)c2C(=O)c2c(O)cc(CO)cc21,58%,92% (active),87% (active),52%,94% (active),90.3% (active),61%,93% (active),90.5% (active),23%,81% (active),88% (active),54%,91% (active),89.4% (active),82% (active),97% (active),90.8% (active)
O=C(O)CCCCCCCCC(=O)CCl,9%,97% (active),98.8% (active),23%,99% (active),99.5% (active),29%,98% (active),99% (active),14%,98% (active),97.5% (active),48%,98% (active),99.5% (active),38%,98% (active),99.2% (active)
CCc1cc(/C=C\c2ccnc3ccccc23)ccc1N(C)C,-1%,99% (active),98.2% (active),-17%,91% (active),98.4% (active),-1%,95% (active),98.3% (active),-12%,81% (active),93.5% (active),-6%,93% (active),98.1% (active),-8%,97% (active),98% (active)
CCN(CC)CCOC(=O)Nc1cc(Cl)cc(Cl)c1,50%,68%,71% (active),37%,60%,47.1%,52%,87% (active),68.5%,36%,62%,58.2%,47%,69%,61.2%,59%,86% (active),54.8%
CCOC(=O)c1ccc(-c2cccs2)n1C,-14%,6%,65.9%,-1%,-6%,43.8%,-12%,-3%,61.9%,28%,0%,23.4%,-12%,1%,67.8%,-9%,-1%,43.2%
Cc1ccc(S(=O)(=O)OCCCCOS(=O)(=O)c2ccc(C)cc2)cc1,0%,4%,76% (active),-7%,-3%,26.1%,-6%,4%,15.7%,2%,-5%,28.4%,-2%,2%,-17.2%,2%,1%,15.1%
N#CC1Sc2ccccc2N1C(=O)c1ccccc1 (stereo not given),-2%,3%,96.6% (active),-15%,-6%,91% (active),-2%,-19%,93% (active),-12%,-19%,78% (active),-10%,4%,84.2% (active),-12%,-5%,98% (active)
COc1ccc(Cc2nncc3ccccc23)cc1OC,-4%,84% (active),91.2% (active),1%,83% (active),96.5% (active),-3%,92% (active),95.3% (active),1%,83% (active),72.2% (active),1%,90% (active),96% (active),-4%,93% (active),95.7% (active)
CC1=C(C(=O)OC(C)C)C(c2ccccc2[N+](=O)[O-])C(C(=O)OC(CO[N+](=O)[O-])CO[N+](=O)[O-])=C(C)N1 (stereo not given),17%,24%,83.6% (active),30%,27%,87.7% (active),-20%,-8%,89.1% (active),2%,22%,83.9% (active),-5%,25%,87.2% (active),18%,19%,81.7% (active)
CC1=NOC(=O)C1N=Nc1ccc(Br)cc1C (stereo not given),99% (active),95% (active),93% (active),100% (active),96% (active),94.6% (active),99% (active),94% (active),94.8% (active),99% (active),94% (active),92.8% (active),99% (active),96% (active),94.5% (active),99% (active),94% (active),90.5% (active)
CCOc1ccccc1C(=O)OCc1ccccc1,-7%,8%,10.1%,-9%,4%,0.65%,-1%,19%,18.9%,23%,-22%,15.2%,4%,-20%,6.2%,-19%,21%,1.55%
S=C(NCc1ccccc1)[S][Sb]([S]C(=S)NCc1ccccc1)[c]1ccccc1,1%,95% (active),95.8% (active),2%,97% (active),88.4% (active),-138%,93% (active),96% (active),-6%,89% (active),69.8%,-11%,93% (active),84.5% (active),6%,87% (active),97.3% (active)
CCCCCCCCCCCc1nnc(N)o1,28%,91% (active),96.7% (active),11%,92% (active),96.2% (active),1%,89% (active),95.2% (active),35%,92% (active),93.3% (active),-10%,99% (active),95.1% (active),7%,94% (active),96.8% (active)
CCN(CC)CCCNc1ccc([N+](=O)[O-])c2nc3ccc(OC)cc3c(N)c12,-13%,62%,44.2%,-20%,27%,-5.3%,-7%,44%,79.2% (active),2%,31%,19.6%,-11%,54%,13.6%,-39%,74% (active),62%
CC1SC2=NC3=C(c4ccccc4C3=O)C(c3ccc(Cl)cc3)N2C1=O (stereo not given),-3%,75% (active),58.7%,-28%,81% (active),33.8%,-6%,69%,73.2% (active),14%,84% (active),56.3%,-3%,88% (active),51.8%,-17%,91% (active),53.4%
Cc1cccc2c(C(=O)CBr)cc(-c3ccc(Cl)cc3)nc12,54%,91% (active),95.7% (active),89% (active),93% (active),95.3% (active),96% (active),91% (active),95.2% (active),36%,85% (active),85.8% (active),74% (active),92% (active),95% (active),88% (active),90% (active),95.5% (active)
O=[N+]([O-])/C(Cl)=C(\Sc1ccccc1)C(Cl)=C(Cl)Cl,100% (active),99% (active),89.8% (active),100% (active),100% (active),93.4% (active),99% (active),99% (active),90.6% (active),99% (active),99% (active),91.9% (active),99% (active),99% (active),91.8% (active),100% (active),99% (active),86.8% (active)
COc1cccc2c1C(=O)c1c(O)c3c(c(O)c1C2=O)CC(O)(C(=O)CO)CC3OC1CC(N)C(I)C(C)O1 (stereo not given),98% (active),98% (active),89.5% (active),98% (active),99% (active),88.8% (active),98% (active),98% (active),85.8% (active),95% (active),98% (active),87.4% (active),98% (active),98% (active),83.8% (active),96% (active),97% (active),91% (active)
CCC1([N+](=O)[O-])COC(c2ccc3c(c2)OCO3)OC1 (stereo not given),-9%,-11%,-1.7%,-14%,-1%,-3.15%,-1%,-47%,11.7%,10%,21%,-1.9%,14%,-23%,3.35%,-18%,-6%,4.45%
